Source: PubChem BioAssay (National Center for Advancing Translational Sciences (NCATS))
Most compounds without a hit are left out; they make up all but 8% or so of the library.
KB-3-1 cytotox: KB-3-1 parental cell cytotoxicity; KB-3-1 viability, CellTiter-Glo ATP luminescence, 72 h; Potency, µM (top dose mostly 46.1 µM), hits mostly cytotoxic; 400,000 tested, 1.4% active; AID 1347075; note: % is set by controls: 0 for no effect and ±100 for the full control effect; nearly all actives have a fitted effect of over 60% in size
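Luminescent ATP read-out (CellTiter-Glo) measures survival of drug-naive KB-3-1 cells after 72 h compound exposure at 37 °C. Titration series was screened from lowest to highest concentration, with DMSO vehicle plates as background controls.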
HT1080 IDH1KD tx: kills HT-1080 cells with IDH1 knockdown | Potency, µM (series often up to 46.1 µM), for inactives: top-dose activity, negative = toxicity, most hits filed as cytotoxic | HT-1080 IDH1 knockdown viability, ATP luminescence, 48 h | AID 686971 | 360,000 tested, 2% active;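 note: 0% = DMSO wells and -100% = cell-free medium wells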
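Luminescent ATP read-out (CellTiter-Glo, 10 min at room temperature) after 48 h compound exposure at 37 °C gave viability of IDH1-knockdown HT-1080 cells. Activity was normalised to DMSO and cell-free wells, then fitted as concentration-response curves.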
MCF10A rereplic: DNA re-replication induction in MCF 10a cells; AID 624296; Potency, µM (series often up to 46.1 µM), inactives show top-dose activity, positive = re-replication, most hits filed as activators; 350,000 tested, 2.9% active; MCF 10A DNA re-replication, Hoechst nuclear intensity, 48 h; note: % of control where 0% means no effect; nearly all actives have a fitted effect of over 50% in size
HT1080NT lethal: kills 2HG-producing HT-1080-NT fibrosarcoma cells | HT-1080-NT fibrosarcoma viability, CellTiter-Glo ATP luminescence, 48 h | Potency, µM (series often up to 46.1 µM), inactives show at the top dose activity, negative = less viability, most hits filed as cytotoxic | 360,000 tested, 1.6% active | AID 686970;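 note: NT is the 2HG producing partner of a matched IDH1 knockdown line; 0% = DMSO-treated cells and -100% = media-only wells without cells; nearly all actives have a fitted effect of over 55% in size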
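HT-1080-NT fibrosarcoma cells (2HG-overproducing), 750 cells/well in RPMI with 5% FBS, dosed after 2 h and incubated 48 h at 37C. CellTiter-Glo luminescence normalized to DMSO and no-cell wells; concentration-response curves fitted and classed.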
KB-V1 cytotox: KB-V1 MDR subline cytotoxicity. KB-V1 MDR cells viability, CellTiter-Glo, 72 h. Potency, µM (top dose mostly 46.1 µM), usual class: cytotoxic. 400,000 tested, 3.4% active. AID 1347076; note: % is set by controls: 0 for no effect and ±100 for the full control effect; nearly all actives have a fitted effect of over 60% in size
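KB-V1 MDR subline cells in DMEM (phenol-red free, 10% FBS) exposed to compounds in qHTS concentration series for 72 h at 37 degrees C. Viability read by CellTiter-Glo luminescence; concentration-effect curves fitted after normalization and correction.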
SW480 rerep: DNA re-replication induction in SW480 cells | SW480 DNA re-replication, Hoechst DNA content imaging, 48 h | Potency, µM (series often up to 46.1 µM), without a hit: at the highest dose re-replication activation, hits mostly activators | 340,000 tested, 1.8% active | AID 624297; note: % of control where 0% means no effect; nearly all actives have a fitted effect of over 55% in size
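250 cells/well; 23 nL cpd via pin tool; 48 hr, 37 C, 5% CO2; Hoechst 40 min; imager read of total nuclear intensity, ex 405/em 500-530 nm.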
Active calls of the source: *; i = inactive; ? = inconclusive; . = no result given; ! = not confirmed by another sample; [ ] = dose if it differs, or a comment. Calls come from the whole dose curve; as a rule, active = well fitted curve in the direction sought with a large enough effect; inconclusive = small, poorly fitted or top-dose-only effect, or another doubt; inactive = no such curve, though single readings can be large; an effect the other way counts as inactive or inconclusive. Potency is the fitted concentration of half-maximal effect.

SMILES	KB-3-1 cytotox	HT1080 IDH1KD tx	MCF10A rereplic	HT1080NT lethal	KB-V1 cytotox	SW480 rerep
COc1cc(CNCCc2ccc(S(N)(=O)=O)cc2)ccc1OCc1ccc(Cl)cc1	?	12.6µM*	13µM*	-4.2%[9.24 µM]	?	?
Cc1ccc(NC(=O)Cc2ccccc2)cc1S(=O)(=O)N1CCOCC1	i	5.2%	3.9%	7.5%	23.1µM*	-3.5%
Cc1ccc(N=Cc2c(O)ccc3ccccc23)cc1F	i	?	?	-36.3%	i	?
NC(=O)CSc1nc(N)c2c3c(sc2n1)CCCCC3	i	8.0%	15.7%	11.7%	?	-5.6%
CSC1=C(C#N)C(C)C2=C(CC(C)(C)CC2=O)N1 (stereo unspecified)	?	-10.7%	-1.1%	2.2%	23.1µM*	0.6%
Nc1nc(NCCc2ccccc2)nc(NCCO)c1[N+](=O)[O-]	i	-7.1%	7.8%	-1.6%	i	21.8%
COc1cc([C@@H]2c3cc4c(cc3[C@H](O)[C@H]3COC(=O)[C@@H]23)OCO4)cc(OC)c1OC	1.84µM*	.	.	.	?	.
COc1ccc(C(CNC(=O)c2ccc(S(=O)(=O)Nc3ccccc3OC)cc2)N2CCCC2)cc1 (stereo unspecified)	i	-1.6%	-1.9%	-0.4%	i	-11.5%
Cc1ccc(CNC(=O)Cc2ccc(-c3ccccc3)cc2)cc1	i	2.82µM*	?	3.98µM*	i	1.16µM*
CCOc1ccc(/C=N/NC(=O)C(C)N(c2ccc(OC)cc2)S(C)(=O)=O)cc1 (stereo unspecified)	i	17.8%	-6.6%	2.1%	i	-3.6%
COc1ccc(OCCN2CCC(C(=O)NC(c3ccc(Cl)cc3)c3cccnc3)CC2)cc1 (stereo unspecified)	i	20.6µM*	.	?	i	.
Clc1ccc(CN2C3=NCCCN3c3ccccc32)cc1Cl	?	?	16.4µM*	?	?	9.9%
COc1ccc(CC(N)c2csc(NC(=O)C(c3ccccc3)c3ccccc3)n2)cc1 (stereo unspecified)	?	20.6µM*	.	?	20.6µM*	.
COC(=O)C1=CN(c2ccc(C)cc2)C(N)=C(C#N)C1c1ccc(OC)cc1 (stereo unspecified)	23.1µM*	?	.	-28.2%	23.1µM*	.
O=C(NC(=S)Nc1ccc(N2CCOCC2)cc1)c1ccc2c(c1)OCCO2	i	-19.1%	13.8%	-13.7%	?	?
COc1ccc(C(=O)N2CCCC(CCC(=O)N3CCN(c4ccccn4)CC3)C2)cc1 (stereo unspecified)	i	-4.7%	-8.9%	-3.3%	13µM*	-25.6%
Cc1ccc(S(=O)(=O)Nc2ccc(Cl)cn2)cc1	i	4.0%	-1.1%	3.4%	i	4.2%
CS(=O)(=O)N(CC(=O)NCCC1=CCCCC1)c1cccc([N+](=O)[O-])c1	i	3.0%	-2.7%	2.4%	i	-1.7%
COc1cc2c(cc1OC)/C(=C/c1ccc(Br)cc1)C(=O)OC2	20.6µM*	?	?	?	?	?
COc1ccccc1CNC(=O)c1ccc(S(=O)(=O)N2CCCC2)cc1	i	2.4%	-22.1%	14.3%	i	-2.0%
Cc1cc(C)n2nc(/C(C#N)=C/c3ccccn3)c(C#N)c2n1	i	-8.6%	6.51µM*	-11.2%	i	3.26µM*
COc1ccc(CN(C)C[C@@H]2OCCCC[C@H](C)Oc3ccc(NC(=O)Nc4ccc(F)cc4)cc3C(=O)N([C@H](C)CO)C[C@H]2C)cc1	?	?	.	20.6µM*	i	.
COc1cc(C(=O)Nc2cccc(S(=O)(=O)N3CCCC3)c2)cc(OC)c1C	?	-8.7%	?	-3.0%	23.1µM*	0.7%
O=C(NCc1ccc(Cl)cc1)c1ccccc1CCc1ccccc1	i	-5.8%	?	-2.0%	20.6µM*	4.8%
C1=NN(c2ccccc2)C=NN1c1ccccc1	i	19.9%	5.4%	10.3%	i	?
SMILES	KB-3-1 cytotox	HT1080 IDH1KD tx	MCF10A rereplic	HT1080NT lethal	KB-V1 cytotox	SW480 rerep
O/C=c1\ccc2cccc3nc(C(F)(F)F)nc1c23	i	-9.1%	20.6µM*	-24.6%	i	13.9%
CCN(CC)C(=O)C1CCCN(C/C=C/c2ccccc2)C1 (stereo unspecified)	i	-2.2%	-10.3%	0.8%	i	-17.0%
Cc1cc(O)c(C(C)C)cc1N=Cc1ccccc1[N+](=O)[O-]	i	16.4µM*	?	?	i	?
CCCCN1CCCc2cc(CN(CCCN3CCOCC3)C(=O)Nc3ccc(OCC)cc3)ccc21	i	.	.	.	i	.
Cc1ccsc1-c1cc2nc(NCCCN(C)C)n(C)c(=O)c2s1	i	?	.	5.8µM*	i	.
O=C(O)CN(CCN(CC(=O)O)CC(=O)O)CCN(CC(=O)O)CC(=O)O	.	.	-7.7%[0.169 µM]	.	.	23.7µM*!
CC1=C(C(=O)Nc2ccccc2Cl)C(c2ccc(N(C)C)cc2)NC(=O)N1 (stereo unspecified)	i	-7.8%	6.5%	-0.2%	i	6.1%
COc1ccc(C(=O)N2CCc3c([nH]c4ccccc34)C2C(F)(F)F)cc1 (stereo unspecified)	i	8.8%	26.6%	-1.9%	i	-15.3%
COc1cc(CN2CCN(c3cccc(Cl)c3)CC2)cc(OC)c1OC	3.66µM*	7.08µM*	16.4µM*	8.91µM*	2.31µM*	16.4µM*
CCOC(=O)C1(Cc2ccc(OC)cc2)CCN(C(=O)c2ccc3[nH]ccc3c2)CC1	?	25.9µM*	11.6µM*	13µM*	i	?
CCOC(=O)c1c(C)c(/C=N/Nc2ccccc2)n(C)c1C	i	-14.4%	11.6µM*	-20.6%	i	30.0%
CN1C(=O)[C@H]2[C@@H](/C=C/c3ccccc3)N3C(=O)CN(CCO)C(=O)[C@@]3(C)[C@H]2C1=O	i	-2.7%	0.7%	-0.8%	i	5.3%
COc1ccc(OC)c(C2=Nn3c(nnc3-c3cc(OC)c(OC)c(OC)c3)SC2)c1	i	?	-1.5%	?	1.3µM*	23.5%
CCOC(=O)N1CCN(Cc2nc(-c3ccc(OC)cc3)no2)CC1	i	2.5%	16.7%	3.2%	8.2µM*	-5.1%
CNC(=O)c1cc2n(n1)CCCN(Cc1ccc(F)cc1)C2=O	i	.	.	.	i	.
O=C(O)CCCCCNC(=O)c1ccncc1	i	0.4%	1.2%	-5.1%	i	-14.4%
COc1ccccc1N1CCN(C(=O)C2CCN(C(=O)c3ccccc3C)CC2)CC1	.	0.0%	13.2%	1.8%	.	-2.2%
COc1cccc(C(=O)NCCS(=O)(=O)N(C)Cc2ccccc2)c1	i	14.0%	3.0%	6.2%	18.4µM*	0.7%
Brc1cccc(OCCN2CCc3ccccc3C2)c1	i	-4.2%	10.1%	-22.9%	i	-20.6%
COc1cc(/C=C/c2cccc[n+]2C)ccc1OCC(=O)Nc1cccc(Cl)c1	?	-7.3%	-19.7%	-1.7%	?	-25.8%
